{"source": "ChEMBL document CHEMBL3988442", "about": "“University of Dundee, Small-Polar-MMV Screening Library” (2021)", "note": "Among all 48,000 compounds or so, about 13,000 (27%) showed an effect of 50% or more. Some of the results follow.", "data": [{"test_system": "Wolbachia pipientis", "assay": "Anti-Wolbachia Cell-Based Screen", "type": "functional", "parameters": "scale not given: in the data most compounds retested in dose-response had high values", "details": "5 µM", "units": {"Percent Effect": "%"}, "values": [{"smiles": "CC(C)OCCS(=O)(=O)N1CCN(Cc2ccco2)CC1", "Percent Effect": -6.984}, {"smiles": "Cc1ccccc1CSc1nc(N)cc(N2CC[C@@H](O)C2)n1", "Percent Effect": 2.755}, {"smiles": "CC(C)c1cc(N2CCC(C(C)N3CCCC3)CC2)n2nccc2n1", "note": "(stereo unspecified)", "Percent Effect": -4.218}, {"smiles": "CC(=O)N1Cc2nccn2CC(CNC(=O)c2cccnc2)C1.O=C(O)C(F)(F)F", "note": "(stereo unspecified)", "Percent Effect": -4.633}, {"smiles": "CCc1n[nH]c(C2CN(C(=O)c3cnc[nH]3)CCO2)n1", "note": "(stereo unspecified)", "Percent Effect": -7.128}, {"smiles": "COCc1cnc2n1CCN(C1CCCC1)C2C.O=C(O)C(F)(F)F", "note": "(stereo unspecified)", "Percent Effect": 11.21}, {"smiles": "Cc1ccc2c(ccn2CCC(=O)O)c1", "Percent Effect": -5.722}, {"smiles": "CC(C)c1nn(C)c(N(C)C)c1CNC(C)c1ccccc1F", "note": "(stereo unspecified)", "Percent Effect": 86.76}, {"smiles": "Cc1cnc(N2CCC(c3ccccc3)CC2)nc1-c1ccnn1C", "Percent Effect": -8.504}, {"smiles": "CN1CCN(Cc2ccccc2CNC(=O)c2cc(Br)ccc2F)CC1", "Percent Effect": -18.53}, {"smiles": "CCO[C@@H]1CCN(C(=O)c2ccc[nH]2)[C@@H]1Cc1cccnc1.O=C(O)C(F)(F)F", "Percent Effect": 0.6367}, {"smiles": "COCCN1CCC(CNC(=O)C2(c3cc(C)cc(C)c3)CCC2)C1", "note": "(stereo unspecified)", "Percent Effect": 8.369}, {"smiles": "COc1ccccc1CC(C)(C)NC(=O)CC(F)(F)F", "Percent Effect": -8.852}, {"smiles": "CCn1nnc2c1CCN(C(=O)c1ccc3c(c1)OCO3)C2COC", "note": "(stereo unspecified)", "Percent Effect": -29.17}, {"smiles": "CCc1nc(C)c([C@H]2CN(C)C[C@@H]2C(=O)NCCc2cnccn2)[nH]1", "Percent Effect": -9.925}, {"smiles": "COCCn1ccc2ccc(C(=O)O)cc21", "Percent Effect": 99.17}, {"smiles": "Cc1ccc2c(n1)N(CCn1cccn1)CCN(C(=O)CC1CC1)C2.O=C(O)C(F)(F)F", "Percent Effect": 5.383}, {"smiles": "N#Cc1ccsc1N1CCC(Sc2ncc[nH]2)C1=O", "note": "(stereo unspecified)", "Percent Effect": 95.53}, {"smiles": "CCc1nnc2n1CCN(C(=O)c1csc(-c3cnn(C)c3)n1)C2", "Percent Effect": -10.57}, {"smiles": "CCc1nc(CN(C)c2nccc(N3CCCC(O)C3)n2)no1", "note": "(stereo unspecified)", "Percent Effect": 114.5}, {"smiles": "CC(=O)NCC(=O)N1CC[C@H](OCC2CC2)[C@@H]1Cc1cccnc1.O=C(O)C(F)(F)F", "Percent Effect": -17.55}, {"smiles": "O=C(O)C(F)(F)F.O=C([C@@H]1CC[C@@H]2[C@@H](CCN2Cc2cccc(F)c2)O1)N1CCCCO1", "Percent Effect": -25.86}, {"smiles": "Cc1ccc(OCCCNC(=O)Cc2nc3ncccn3n2)cc1", "Percent Effect": -3.394}, {"smiles": "CC(C)c1ccnc(N[C@H]2COC[C@@H]2N2CCCC2)n1", "Percent Effect": 5.714}, {"smiles": "CCc1nc2n(n1)CC(NCc1nc(Cc3ccccc3)no1)CC2", "note": "(stereo unspecified)", "Percent Effect": 105.9}, {"smiles": "CC(C)c1nc(CN(C)C2CCN(CCc3ccncc3)C2)no1", "note": "(stereo unspecified)", "Percent Effect": 78.23}, {"smiles": "CCOc1ccccc1CC(=O)N1C[C@@H](C(=O)O)[C@H](c2ccncc2)C1", "Percent Effect": 102.2}, {"smiles": "O=C(O)C(F)(F)F.c1cncc(N2CCCC3(CCN(CC4CCCO4)CC3)C2)c1", "note": "(stereo unspecified)", "Percent Effect": 83.5}, {"smiles": "CN1CCN(S(=O)(=O)c2ncn(C)c2Cl)CC1", "Percent Effect": 8.331}, {"smiles": "CC(C)(C)CN1CCCC(c2nccnc2Nc2cnccn2)C1", "note": "(stereo unspecified)", "Percent Effect": 141}, {"smiles": "O=C1CCC(C(=O)N2CCOC(Cc3ccccc3Cl)C2)=NN1", "note": "(stereo unspecified)", "Percent Effect": -0.3624}, {"smiles": "COC(C)(C)CNC(=O)N(C)Cc1nc(-c2ccccc2)c[nH]1", "Percent Effect": -6.978}, {"smiles": "Cc1ccccc1C(=O)CN1C(=O)c2ccccc2CS1(=O)=O", "Percent Effect": -19.77}, {"smiles": "CCOC1CCN(C(=O)NCc2ccc(CN3CCOCC3)cc2)CC1", "Percent Effect": -24.74}, {"smiles": "Cn1cc(CNC2CCCN(Cc3noc(C4CC4)n3)C2)cn1", "note": "(stereo unspecified)", "Percent Effect": -8.767}, {"smiles": "COc1ccc(C(=O)NC[C@H]2COCc3nc4cc(C)ccc4n32)cc1", "Percent Effect": -9.863}]}]}
